Experimental data as given in PubChem BioAssay AID624255 (Broad Institute, 2012).
Several values for one entry are separate records, joined by “and”; a condition that tells them apart may be missing. Equal entries are not always repeated. The whole screen tested about 77,000 compounds, of which about 4,600 (6%) were called active. Not shown: some 1% with an inconclusive outcome.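 Rule for the calls: active = mean inhibition above about 93%, with at least 55% of replicates each passing it (limit read from the data, passing the limit was not always enough); inconclusive = only one of those two conditions holds; inactive = neither condition holds.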 Many of the other results were omitted from the sample, so actives are more common in it than they were.

Experiment: T. cruzi intracellular proliferation inhibitors, primary screen, cell-based, beta-gal Tulahuen parasites, NIH3T3 host, luminescence (AID 624255)
Settings: T. cruzi beta-gal in NIH3T3, GalScreen luminescence, 90 h; at 8.34 µM; stronger effect = higher value

inhibition, active:
O=C(Nc1ccc(-c2ccccc2)cc1)[C@H]1[C@H](CO)[C@H]2Cn3c(cccc3=O)[C@H]2N1CC1CC1 170%
OC[C@@H]1[C@H](c2ccc(C#Cc3ccccc3)cc2)[C@@H]2CN(Cc3cncnc3)CCCCN12 112%
C[C@@H]1CN([C@H](C)CO)S(=O)(=O)c2ccc(C#CC3CCCC3)cc2O[C@@H]1CN(C)Cc1cccnc1 118%
COc1cccc(S(=O)(=O)N2CCCCN3[C@H](CO)[C@H](c4ccc(C#CC5CC5)cc4)[C@H]3C2)c1 118%
COc1cccc(S(=O)(=O)N2CCCCN3[C@H](C2)[C@H](c2ccc(C#CC(C)C)cc2)[C@@H]3CO)c1 118%
Cc1cccc(-c2ccc([C@@H]3[C@H](CO)N4CCCCN(C(=O)c5ccc6c(c5)OCO6)C[C@@H]34)cc2)c1 98.3%
O=C(c1ccc(F)cc1)N1CCCCN2[C@H](C1)[C@@H](c1ccc(C#CC3(O)CCCC3)cc1)[C@@H]2CO 113%
N#Cc1cccc(-c2ccc([C@H]3[C@H](CO)N4CCCCN(C(=O)Nc5cccc(F)c5)C[C@@H]34)cc2)c1 105%
COc1ccc(C#Cc2ccc([C@@H]3[C@@H](CO)N4CCCCN(C(=O)c5ccncc5)C[C@@H]34)cc2)cc1 98.5%
CC(C)NC(=O)N1[C@H](C#N)[C@H](c2ccc(C#CC3CCCCC3)cc2)[C@H]1CO 107%
O=C(C1CCC1)N1CCCCN2[C@H](CO)[C@H](c3ccc(-c4ccncc4)cc3)[C@@H]2C1 99.7%

inhibition, inactive:
CC(C)NC(=O)Nc1ccc2c(c1)C(=O)N([C@@H](C)CO)C[C@@H](C)[C@@H](CN(C)S(=O)(=O)c1ccc(F)cc1)OCCCC[C@H](C)O2 -55.2%
C/C=C/c1ccc([C@@H]2[C@H](CO)N(C(C)=O)[C@H]2CN(CC)C(=O)CN(C)C)cc1 81.2%
COc1ccc(S(=O)(=O)Nc2ccc3c(c2)CC(=O)N([C@H](C)CO)C[C@@H](C)[C@H](CN(C)S(=O)(=O)c2c(C)noc2C)O3)cc1 -5.62%
CCCNC(=O)c1cc2c(c(-c3cccc(-c4ccc(F)cc4)c3)n1)[C@@H](CCO)N([S@](=O)C(C)(C)C)C2 87.5%
COc1cccc(C#Cc2cnc3c(c2)C(=O)N([C@@H](C)CO)C[C@H](C)[C@@H](CN(C)C(C)=O)O3)c1 -12.9%
CN1C(=O)c2cc(NS(C)(=O)=O)ccc2OC[C@@H]2O[C@@H](CC(=O)NCc3ccc(-c4ccccc4)cc3)CC[C@H]21 6.8%
COc1ccc(S(=O)(=O)Nc2ccc3c(c2)C(=O)N([C@@H](C)CO)C[C@H](C)[C@H](CN(C)Cc2ccc(C(F)(F)F)cc2)OCCCC[C@@H](C)O3)cc1 63.1%
COCC#Cc1ccc2c(c1)O[C@@H](CN(C)S(C)(=O)=O)[C@H](C)CN([C@H](C)CO)S2(=O)=O 2.15%
COc1ccccc1NC(=O)N[C@H]1CC[C@@H](CCn2cc(C3(O)CCCC3)nn2)O[C@@H]1CO 0.23%
COc1cccc(-c2cnc3c(c2)C(=O)N([C@H](C)CO)C[C@H](C)[C@H](CN(C)S(=O)(=O)c2cccc(F)c2)O3)c1 62.3%
O=C(C1CCC1)N1CC[C@H]2[C@H](CO)Nc3ccc(-c4cccc(F)c4)cc3[C@H]21 92.4%
COCC#Cc1ccc2c(c1)O[C@@H](CN(C)Cc1cccnc1)[C@@H](C)CN([C@H](C)CO)S2(=O)=O 70%
O=C(C[C@H]1C=C[C@H](NC(=O)NC2CCCCC2)[C@H](CO)O1)NCc1ccccc1 -29.6%
CCCC#Cc1ccc2c(c1)O[C@H](CN(C)C(=O)C1CCCCC1)[C@H](C)CN([C@H](C)CO)S2(=O)=O 68.4%
O=C(C[C@H]1C[C@H]2c3cc(NC(=O)C4CCOCC4)ccc3O[C@H]2[C@@H](CO)O1)NCC1CC1 -5.99%
CCNC(=O)Nc1ccc2c(c1)C(=O)N(C)[C@@H]1CC[C@@H](CC(=O)NC3CCCCC3)O[C@H]1CO2 12.5%
C[C@@H]1CN([C@@H](C)CO)C(=O)c2cccc(NC(=O)c3cnccn3)c2O[C@H]1CN(C)Cc1ccc(C(=O)O)cc1 -4.45%
CNC(=O)C[C@@H]1CC[C@H]2[C@@H](COc3ccc(NC(=O)NCc4ccccc4)cc3C(=O)N2C)O1 -25%
COc1ccc(S(=O)(=O)N[C@@H]2CC[C@H](CC(=O)N3CCc4ccccc4C3)O[C@H]2CO)cc1 16.5%
C[C@@H]1CN([C@H](C)CO)S(=O)(=O)c2ccc(C#CCN(C)C)cc2O[C@@H]1CN(C)C -35.4%
CC(C)(O)C#Cc1ccc([C@H]2[C@H]3CN(C(=O)c4ccncc4)CCCCN3[C@H]2CO)cc1 22%
COc1cccc(-c2ccc3c(c2)[C@H]2[C@H](CCN2C(=O)c2ccc(F)cc2)[C@@H](CO)N3)c1 32.4%
C[C@@H]1CN([C@H](C)CO)C(=O)c2cc(NC(=O)Nc3ccccc3)ccc2O[C@H]1CN(C)Cc1ccc(Cl)c(Cl)c1 -217%
C[C@@H]1CCCCO[C@H](CN(C)S(=O)(=O)c2ccc(Cl)cc2)[C@H](C)CN([C@H](C)CO)C(=O)c2cc(NC(=O)NC3CCCCC3)ccc2O1 92.2%
C[C@@H](O)C#Cc1ccc([C@@H]2[C@@H](CO)N3CCCCN(C(=O)c4ccc(F)cc4)C[C@@H]23)cc1 26.5%
COc1ccc(CN(C)C[C@@H]2Oc3ccc(NS(=O)(=O)c4ccc(F)cc4)cc3C(=O)N([C@@H](C)CO)C[C@@H]2C)cc1 11.1%
COc1cccc(S(=O)(=O)Nc2ccc3c(c2)[C@H]2C[C@H](CC(=O)N4CCCCC4)O[C@@H](CO)[C@H]2O3)c1 32.8%
Cc1cccc(S(=O)(=O)N2CC[C@@H]3[C@H]2c2cc(C#Cc4ccccc4F)ccc2N[C@@H]3CO)c1 62.9%
C[C@H](CO)N1C[C@H](C)[C@H](CN(C)CC2CC2)OCCCC[C@H](C)Oc2ccc(NC(=O)c3ccncc3)cc2C1=O 29.6%
C[C@H]1CN([C@@H](C)CO)S(=O)(=O)c2ccc(C3=CCCC3)cc2O[C@H]1CN(C)Cc1cccc(C(=O)O)c1 18.6%
C[C@H]1CN([C@@H](C)CO)C(=O)c2cc(NS(=O)(=O)c3cn(C)cn3)ccc2O[C@H]1CN(C)CC1CCCCC1 3.71%
CS(=O)(=O)N1[C@H](C(=O)NCc2ccncc2)[C@@H](CO)[C@@H]2Cn3c(ccc(C4=CCCCC4)c3=O)[C@@H]21 58.6%
C[C@@H]1CCCCO[C@@H](CN(C)C(=O)NC2CCCCC2)[C@H](C)CN([C@@H](C)CO)C(=O)c2cc(NC(=O)Nc3ccc(F)cc3)ccc2O1 54.3%
CC(C)C#Cc1cnc2c(c1)C(=O)N([C@@H](C)CO)C[C@@H](C)[C@H](CN(C)C(=O)CCN1CCCCC1)O2 15%
COc1ccccc1S(=O)(=O)Nc1ccc2c(c1)C(=O)N(C)C[C@H](OC)[C@H](C)CN[C@H](C)CO2 9.95%
C/C=C/c1ccc([C@H]2[C@@H](CO)N[C@@H]2CN(CC)C(=O)CN2CCOCC2)cc1 -25.4%
Cc1ccc(S(=O)(=O)Nc2ccc3c(c2)C(=O)N([C@H](C)CO)C[C@@H](C)[C@@H](CN(C)C(=O)CCC(F)(F)F)OCCCC[C@@H](C)O3)cc1 47.6%
Cc1ccccc1-c1ccc([C@@H]2[C@@H](CO)N3CCCCN(C(=O)Nc4cccc(F)c4)C[C@H]23)cc1 91.9%
O=C(C[C@H]1C[C@H]2c3cc(NC(=O)c4ccc5c(c4)OCO5)ccc3O[C@H]2[C@@H](CO)O1)NCc1cccc(F)c1 38.1%
CCS(=O)(=O)Nc1ccc2c(c1)C(=O)N(C)[C@@H]1CC[C@H](CC(=O)N[C@H]3CCN(Cc4ccccc4)C3)O[C@@H]1CO2 46.2%
OC[C@H]1[C@@H](c2ccc(-c3ccccc3F)cc2)[C@@H]2CN(Cc3ccncc3)CCCCN12 93.1%
C[C@H](CO)N1C[C@H](C)[C@H](CN(C)Cc2ccccc2)Oc2ncc(-c3ccccc3)cc2C1=O 23.4% and 14.8%
O=C(C[C@H]1CC[C@@H]2[C@H](COC[C@@H](O)CN2Cc2cccc(-c3ccncc3)c2)O1)N1CCOCC1 65.1%
COc1ccc(CN(C)C[C@H]2OCCCC[C@@H](C)Oc3ccc(NC(=O)Nc4cccc5ccccc45)cc3C(=O)N([C@H](C)CO)C[C@@H]2C)cc1 67.6%
CO[C@H]1CN(C)C(=O)c2ccc(NS(C)(=O)=O)cc2OC[C@@H](C)N(C(=O)c2ccc3c(c2)OCO3)C[C@@H]1C 22.5%
O=C(CC1CC1)N1CC[C@@H]2[C@H](CO)Nc3ccc(-c4ccc(F)cc4)cc3[C@@H]21 89.6%
